Compound activity as filed in PubChem.
In the library only some 1.3% were active in any assay of this set; here they are far more common.
Pin1 inhibitor: qHTS Assay to Find Inhibitors of Pin1; Pin1 FP peptide displacement, HiFluor488, 10 min; 0.009% of 390,000 active; Peptidyl-prolyl cis-trans isomerase NIMA-interacting 1 (Homo sapiens), Q13526; AID 504891, 2011; Potency, µM (doses to about 115 µM), without a hit: at the highest dose activity, negative = inhibition, most hits filed as inhibitors; active = well fitted inhibition curve with a large enough effect in the polarisation, with a control signal flat, not every such curve was filed as active; inconclusive = small, poorly fitted or top-dose-only effect, or effect the other way, or a change in a side signal; inactive = no such curve, though single readings can be large or run the other way; the % refers to the polarisation; also: potency is read from the fitted curve at half-maximal effect
Target sequence (Q13526 whole entry, looked up): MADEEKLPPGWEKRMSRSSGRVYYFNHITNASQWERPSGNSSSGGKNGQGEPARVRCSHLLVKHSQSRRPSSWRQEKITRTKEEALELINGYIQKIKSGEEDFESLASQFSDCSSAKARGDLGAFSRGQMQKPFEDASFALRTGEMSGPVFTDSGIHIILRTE
TrxR1 substrate: qHTS Assay for Substrates of Mammalian Selenoprotein Thioredoxin Reductase 1 (TrxR1): qHTS; purified TrxR1 substrate turnover, NADPH consumption readout; 0.01% of 390,000 active; Potency, µM (highest dose often 114 µM), for inactives: at the top dose activity change, negative = substrate turnover; also: potency is read from the fitted curve at half-maximal effect; nearly all actives have a fitted effect of over 50% in size
Target sequence (O89049 whole entry, looked up): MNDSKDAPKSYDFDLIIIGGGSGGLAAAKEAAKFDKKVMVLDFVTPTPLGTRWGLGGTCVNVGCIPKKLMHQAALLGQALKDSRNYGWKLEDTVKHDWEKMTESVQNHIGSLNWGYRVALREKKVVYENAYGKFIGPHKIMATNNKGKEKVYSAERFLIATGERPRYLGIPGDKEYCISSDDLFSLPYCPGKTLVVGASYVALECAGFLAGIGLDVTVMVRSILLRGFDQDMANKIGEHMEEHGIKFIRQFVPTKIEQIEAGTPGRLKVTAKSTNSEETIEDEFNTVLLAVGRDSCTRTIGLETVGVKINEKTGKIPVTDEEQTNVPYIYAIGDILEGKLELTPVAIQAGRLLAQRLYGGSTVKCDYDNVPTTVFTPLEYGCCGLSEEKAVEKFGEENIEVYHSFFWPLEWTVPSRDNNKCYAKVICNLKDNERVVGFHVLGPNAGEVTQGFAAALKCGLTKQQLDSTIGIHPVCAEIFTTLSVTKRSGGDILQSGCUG
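Rat TrxR1, dispensed at 90 nM, was prereduced with 400 uM NADPH (final) for 5 min at ~22 deg C, then incubated with compound 15 min before 400 uM selenite. A first-read NADPH fluorescence drop versus no-compound background flagged substrates.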
rTrxR1 inhibitor: qHTS Assay for Inhibitors of Mammalian Selenoprotein Thioredoxin Reductase 1 (TrxR1): qHTS. AID 588453, 2011. recombinant rTrxR1, NADPH fluorescence consumption, selenite substrate. 1% of 390,000 active. Thioredoxin reductase 1, cytoplasmic (Rattus norvegicus), O89049. Potency, µM (series often up to 114 µM), for the others: at the highest dose activity change, negative = inhibition, usual class: inhibitors; also: potency is read from the fitted curve at half-maximal effect; nearly all actives have a fitted effect of over 65% in size
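Rat TrxR1 (90 nM in the dispensed reagent) was pre-reduced with 400 uM NADPH for 5 min at room temperature, then incubated with compound for 15 min. After 400 uM selenite was added, NADPH fluorescence (Ex 340/Em 450 nm) was followed for 8 min.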
GCN5L2 inh: qHTS Assay for Inhibitors of GCN5L2; 0.21% of 390,000 active; GCN5L2 HAT assay, ThioGlo1 CoA-SH fluorescence; Histone acetyltransferase KAT2A (Homo sapiens), Q92830; Potency, µM (doses to about 58.9 µM), for the others: at the highest dose activity change, negative = inhibition, hits mostly inhibitors; also: potency is read from the fitted curve at half-maximal effect
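GCN5L2 (20 nM) in 50mM HEPES pH 7.5, 0.1mM EDTA, 0.01% Tween-20 preincubated 15 min with compounds at room temperature. Reaction started with H3(1-25) 75uM, acetyl-CoA 70uM, ThioGlo1 50uM; CoA-thiol fluorescence (Ex340/Em540) read at 0 and 20 min.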
Giardia killer: Small Molecules that selectively kill Giardia lamblia: qHTS; Giardia lamblia trophozoite viability; activity change, % at 7.66 µM, hits read low; 0.15% of 340,000 active; in the data active = activity change below about -80%; inconclusive = between about -30% and that limit;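 also: parasites exposed to compound for two days anaerobically before the ATP read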
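Giardia trophozoites, 100 cells per well, were exposed to compounds for 48 hrs at 37 deg C under anaerobic conditions; viability was then read as ATP content by bioluminescence after 15-30 min at room temperature.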
GALK inh: qHTS Assay for Inhibitors of Human Galactokinase (GALK); P51570; Purified GALK, Kinase-Glo residual ATP luminescence; Potency, µM (top dose mostly 57.5 µM), for the others: at the top dose activity change, negative = inhibition, hits mostly inhibitors; 0.007% of 270,000 active; AID 1868, 2009; also: potency is read from the fitted curve at half-maximal effect
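Luminescence from leftover ATP (Ultra-Glo luciferase/luciferin) served as read-out after a 1 h room-temperature reaction of 5 nM GALK with 35 uM ATP and 100 uM galactose.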
* hit, by the source's call; ? = inconclusive; / = not tested or not shown; ! = repeats disagree; [ ] = remark or other dose. Unless noted, calls follow the shape of the dose curve; as a rule, active = well fitted curve in the direction sought with a large enough effect; inconclusive = small, poorly fitted or top-dose-only effect, or another doubt; inactive = no such curve, though single readings can be large; an effect the other way counts as inactive or inconclusive. % is scaled to controls: 0 for no effect and ±100 for the full control effect.

SMILES	Pin1 inhibitor	TrxR1 substrate	rTrxR1 inhibitor	GCN5L2 inh	Giardia killer	GALK inh
Cc1c(C#N)c(NC(=O)CCl)n(Cc2cccs2)c1C	?	9%	3.5µM*	-2%	8	1%
CCCCCc1ccc(-c2cn(Cc3ccc4c(c3)C(=O)c3ccccc3C4=O)nn2)cc1	/	-2%	12%	/	/	/
Cn1cc(CCNC(=O)CC2C(=O)NCCN2Cc2cccc(Oc3ccccc3)c2)cn1 (stereo not given)	-3%	17%	25µM*	2%	-3	2%
COc1cc(OC)c(OC)cc1/C=C/c1cc(C(=O)O)c2ccccc2n1	-3%	-4%	2%	-8%	-23	0%
CCOC(=O)c1sc2nc(C3CC3)cc(-c3ccc(OC)cc3)c2c1N	-7%	150%	50µM*	?	10	-1%
COc1ccc(-c2oc3ccccc3c(=O)c2O)cc1OC	/	/	/	32µM*	/	/
COc1cccc(N2C(=O)c3ccccc3C2=O)n1	0%	/	/	/	/	/
Cc1cc2c(s1)c1cnn(Cc3ccc(-n4cncn4)cc3)c(=O)c1n2C	-1%	/	/	/	/	/
CCc1ccc(-n2c(SCC(=O)NC(C)CC)nc3n[nH]c(C)c3c2=N)cc1 (stereo not given)	22%	-5%[57.1 µM]	4%[57.1 µM]	-4%	/	/
Cc1cc(C)nc(SCc2nnc(SCC(=O)NCc3ccco3)n2-c2ccccc2)n1	?	-2%	50µM*	0%	-12	2%
Cc1cc(C)nc(NN2C(=O)C=CC2=O)n1	-6%	12%	7.9µM*	2%	-17	-3%
CCOC(=O)Cc1csc(NC(=O)NC2(C(F)(F)F)Oc3ccccc3O2)n1	8%	-5%	11µM*	-4%	5	0%
CN(CCOC(=O)/C=C/c1ccccc1)C(C)(C)C	0%	4%	9%	1%	-5	-1%
N#Cc1ccc(C=NN2CCCCCC2)cc1	1%	5%[57.1 µM]	16%[57.1 µM]	/	-15	/
CCc1cccc(CC)c1N(COC)C(=O)Cn1c(C)nc2ccccc21	3%	-6%	-16%	17%	/	/
CC1(COc2ccc(C[C@H]3SC(=O)NC3=O)cc2)CCCCC1	/	/	/	35µM*	/	/
COc1cccc(NC(=O)c2sc3nc(C)c(C(=O)Nc4ccc(C)cc4C)c(-c4cccs4)c3c2N)c1	?	-2%	1%	18µM*	/	/
COc1cccc(-c2nc(CS(=O)CC(=O)NCCc3ccccc3)c(C)o2)c1 (stereo not given)	7%	-7%	28µM*	-3%	-1	-8%
CCn1c(SCC(=O)N/N=C/C=C/c2ccco2)nnc1-c1ccccc1	?	-7%	35µM*	-12%	-4	1%
CC(c1ccccc1)N1CCN(C(=O)CCl)CC1 (stereo not given)	-1%	3%	16µM*	-3%	7	0%
COC1=CC(=O)c2c(ccc3ncnc(N)c23)C1=O	/	79µM*	?	/	44	/
Cc1ccc(NC(=S)Nc2cccc3cnccc23)c(C)c1	-2%	4%[57.1 µM]	2%[57.1 µM]	-10%	-2	4%
CN(C)c1ncc2nc(-c3cccs3)c(=O)n(Cc3cccs3)c2n1	/	/	/	-19%	/	/
O=C(Nc1ccc(S(=O)(=O)N2CCCC2)cc1)c1ccc([N+](=O)[O-])o1	-1%	-7%	-14%	-3%	-81*	/
NC(=O)C1CCN(C2=C(NS(=O)(=O)c3ccccc3)C(=O)c3ccccc3C2=O)CC1	0%	1%	14%	-7%	21	1%
SMILES	Pin1 inhibitor	TrxR1 substrate	rTrxR1 inhibitor	GCN5L2 inh	Giardia killer	GALK inh
Cc1ccccc1-n1sc2cc(F)ccc2c1=O	-8%	1%[57.1 µM]	74%[57.1 µM]	1.3µM*	-8	3%
CC(CC(=O)N1CCN(C(=O)c2ccccc2)CC1)c1ccccc1 (stereo not given)	-3%	10%[57.1 µM]	18%	-9%	6	4%
CC1=C(C#N)c2nc(N)c(C#N)c(C)c2/C1=C\c1ccc(C)cc1	/	/	/	?	/	2%
CCOC(=O)C1CCN(c2cc(C)nc3c(-c4ccccc4OC)c(C)nn23)CC1	2%	-7%[57.1 µM]	3%[57.1 µM]	-3%	/	/
COC(=O)c1nn(-c2ccc(OC)cc2)c(=O)cc1O	-3%	1%[57.1 µM]	0%[57.1 µM]	-2%	-5	7%
CCc1nn2c(=O)cc(N3C(C)CNCC3C)nc2s1 (stereo not given)	6%	/	/	/	/	/
Nc1nc(Br)c2ccccc2c1-c1ccccc1	-2%	4%[57.1 µM]	21%[57.1 µM]	-3%	26	3%
COc1cc(-c2noc(C)c2C#CCCN2C(=O)c3ccccc3C2=O)cc(OC)c1OC	/	4%	2%	/	/	/
C/C=C(\C)CN1CCN(c2ccccc2)CC1	2%	-9%	-6%	32µM*	10	0%
COc1ccc(N(CC(C)C)S(=O)(=O)c2nnc(NC(=O)c3ccco3)s2)cc1	-5%	-5%	-43%	1µM*!	-28	5%
Cc1ccc(C(c2nnnn2C2CCCCC2)N2CCN3CCCC3C2)cc1 (stereo not given)	3%	-6%	-16%	0.89µM*	0	1%
CS(=O)(=O)c1ccc(S(=O)CC(=O)Oc2ccc(Cl)cc2)c([N+](=O)[O-])c1 (stereo not given)	-3%	4%[57.1 µM]	1.8µM*	-6%	11	-1%
COc1cc2c(NC3CCN(C(C)C)CC3)nc(N3CCCN(C)CC3)nc2cc1OCCCN1CCCC1	/	44%	?	/	/	/
COc1ccc(CCCc2nnc(SCC(=O)Nc3cccc(C)c3)o2)cc1C	10%	-6%	-3%	-9%	/	/
CCCCN1C=CC(=C2C(=O)c3ccccc3C2=O)C=C1	?	-3%	-9%	-17%	-95*	15%
COC(=O)CCSc1cc(NCCCOC(C)=O)c([N+](=O)[O-])c2nonc12	?	-15%	3.2µM*	/	-1	/
CN(C)[C@H]1C(=O)C(C(=O)NCN2CCCC2)=C(O)[C@]2(O)C(=O)C3=C(O)c4c(O)cccc4[C@](C)(O)[C@H]3C[C@H]12	/	/	/	1.8µM*	/	/
C/C(=N\Nc1nc2c(s1)CCCC2)c1ccccc1	0%	-6%	50µM*	3%	-19	-5%
O=C(CSc1ccc(-c2ccco2)nn1)Nc1ccc(F)cc1	0%	8%	32µM*	-15%	5	4%
COc1ccc(C(=O)Nc2ccc3ncccc3c2)cc1	-9%	9%[57.1 µM]	2%[57.1 µM]	-2%	?	4%
O=C(NCC(c1ccc2c(c1)OCO2)N1CCN(c2ccccc2)CC1)C(=O)Nc1cccc(F)c1 (stereo not given)	-4%	6%[57.1 µM]	40%[57.1 µM]	-8%	/	/
